Holding throughout (assay): NCI-60 one-dose screen, 48 h (100 = growth as untreated, 0 = no growth, -100 = all killed)
Settings in all cases: 10 µM unless noted

Test [1] relates to SK-MEL-2 melanoma.
The subject of test [2] is EKVX NSCLC.
Test [3] relates to SN12C renal.
The subject of test [4] is UO-31 renal.
Test [5] concerns TK-10 renal.
Test [6] concerns ACHN renal.
The subject of test [7] is CAKI-1 renal.
Test [8] deals with A498 renal.
Test [9] relates to MOLT-4 leukemia.
Test [10] relates to CCRF-CEM leukemia.

Each structure is given as a SMILES string. About 83,000 compounds went through this panel and 20% of them were active in at least one assay; those are over-represented in the sample as a whole.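 Plates (96-well) were seeded with cells, treated with compound at one concentration, and incubated for 48 hours before percent growth was determined.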 Unmarked numbers belong to inactive results. Activity calls are given as the source filed them. How the source made its calls: active means growth percent below 10; inactive means the rest.

Turning to `COc1ccc(/C=C/C(=O)NCC(C)O)cc1` (stereo unspecified), the growth in test [1] is 93.3%; in test [2], 99.4%; in [3] it was 105%; in test [4], 81.9%; in test [5], 89.1%; in test [6], 102%. Also, the growth in test [7] is 95.8%; in test [8], 92.7%; in [9], 109%.
`CC(C)=CCC[C@](C)(O)[C@H]1CC[C@]2(C)[C@@H]1CC[C@@H]1[C@@]3(C)C/C(=C/c4ccc(Br)cc4)C(=O)C(C)(C)[C@@H]3CC[C@]12C`: the growth in test [1] was 113%; in test [2] it was 94.3%; in [3], 88%; in test [4], 70.4%; in test [5] it was 130%; in test [6], 98.1%. Besides, the growth is 64.7% in test [7], 83.4% in [10] and 84.1% in test [9].
Take `CC(=O)O[C@H]1CC[C@]2(C)[C@H]3CC=C4[C@@H]5[C@H](C)[C@@H](C)CC[C@]5(C(=O)NCCNCCNCCN)CC[C@@]4(C)[C@]3(C)CC[C@H]2C1(C)C`: the growth in [1] was 105%; in [2], 72.6%; in test [3] it was 78.3%; in [4], 63.5%; in test [5] it was 101%; in test [6] it was 91.5%. Moreover, the growth was 55.8% in [7], 95.4% in test [8] and 49.9% in test [9].
Take `O=C(N/N=C\c1ccccc1O)C1CC1`: the growth is 103% in test [1]; 109% in test [2]; 93.6% in test [3]; 71% in test [4]; 118% in test [5]; 108% in test [6]. The results for the growth in [7], in [10] and in [9] were 115%, 83.7% and 101%, respectively.
For the compound `N=c1ccc2nc3c(cc(N)c4ccccc43)oc-2c1`, the growth is -36.1% (active) in test [1]; -33.9% (active) in test [2]; -95.2% (active) in test [3]; -78.7% (active) in [4]; -29.7% (active) in [5]; -94.4% (active) in test [6]. For the same compound, the results for the growth in test [7], in test [10] and in test [9] were -60% (active), -24.9% (active) and -44% (active), respectively.
For `CC/C(=N/NC(N)=O)c1ccccc1`, the growth was 115% in test [1]; 91.5% in test [2]; 106% in test [3]; 86.4% in test [4]; 105% in [5]; 108% in test [6]. Moreover, the growth in [7] is 94.7%; in test [10], 94.2%; in [9], 98%.
With `C[C@@H](C(=O)O)c1ccc2c3cc(Cl)ccc3n(Cc3cc(=O)oc4ccc(Cl)cc34)c2c1`, the growth was 101% in [1]; 97% in test [2]; 98.8% in test [3]; 76.3% in [4]; 116% in [5]; 99.8% in [6]. The growth in [8] is 102%; in test [10], 105%; in test [9] it was 101%.
In the case of `CCCCC[C@H]1C/C=C2/C(=O)C(Cl)=C[C@@H]2C/C=C\CCCC(=O)O1`, the growth in test [1] is -45.4% (active); in [2] it was -69% (active); in [3] it was -26.9% (active); in test [4] it was -100% (active); in test [5], -56.7% (active); in [6] it was -84.4% (active). Moreover, the figures for the growth in [8], in test [10] and in test [9] were -76.2% (active), 0.514% (active) and -2.82% (active), respectively.
For `COc1cc(/C=N/NC(=S)NNC(=S)NC2CCCCC2)cc(OC)c1OC`, the growth is 108% in test [1]; 84.1% in test [2]; 87.8% in test [3]; 70.3% in test [4]; 147% in test [5]; 94.2% in test [6]. The growth was 77.7% in [7], 88.7% in [10] and 73.8% in test [9].
With `CCOC(=O)c1ccc2c(c1)[n+](=O)c(C(=O)C1CCCS1)c(C(F)(F)F)n2[O-]` (stereo unspecified), the growth in test [1] is -87.3% (active); in [2], -77% (active); in [3], -47.3% (active); in [4] it was -92.4% (active); in test [5], -96.5% (active); in test [6], -86.9% (active). The growth in [7] is -85.4% (active); in test [10], -44% (active); in test [9] it was -67.3% (active).
As for `COC(=O)[C@]12CC[C@@H](C)[C@H](C)[C@@H]1C1=CC[C@@H]3[C@@]4(C)C(c5ncon5)=C[C@@](C)(CO)C4=CC[C@@]3(C)[C@]1(C)CC2`, the growth in test [1] is -51% (active); in test [2] it was -76.5% (active); in [3], -14.4% (active); in [4], -93.5% (active); in [5], 1.76% (active); in test [6], -89.4% (active). Moreover, the results for the growth in [7], in test [10] and in test [9] were 20.6%, -52.5% (active) and -42.8% (active), respectively.
For the compound `CN1CCN(CCOc2ccc(-c3cnc4c(-c5ccccc5F)cnn4c3)cc2)CC1`, the growth in test [1] was 91.9%; in [2] it was 68.4%; in [3], 60.7%; in test [4], 39.1%; in test [5], 71%; in [6] it was 55.7%. For the same compound, the figures for the growth in test [7], in [10] and in test [9] were 45.8%, 5.37% (active) and -9.43% (active), respectively.
With `COc1ccc(C2NC(=O)Nc3ccccc32)c(OC)c1` (stereo unspecified), the growth was 102% in test [1]; 97% in [2]; 95.3% in test [3]; 78.3% in test [4]; 95.5% in test [5]; 99.4% in [6]. The growth in [7] was 93%; in test [9] it was 95.5%.

The values are drawn from PubChem BioAssay (NCI).
